Experimental data as given in PubChem BioAssay (EPA / NIEHS).
Records with an inconclusive call do not appear. Calls of active or inactive are those of the source. Rule for the calls: active = hit-call score of the fitted dose curve at least 0.9, where 1 is the maximum; inconclusive = response in the unintended direction; inactive = score below 0.9.

Target: Hepatocyte nuclear factor 4-alpha (Homo sapiens) (UniProt P41235)
Test: ATG_HNF4a_TRANS: Attagene TRANS-FACTORIAL HepG2 Assay for human Hepatocyte Nuclear Factor 4 alpha (HNF4a) (AID 2282982)
Conditions: HepG2 HNF4a transactivation reporter, mRNA readout
Procedure, shortened: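 Transfected HepG2 reporter cells are dosed for 24 h; reporter RNA is reverse-transcribed, amplified, fluorescently labelled and HpaI-digested before CE sizing. Positive-direction fit against DMSO.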

Sequence of Hepatocyte nuclear factor 4-alpha (Homo sapiens) (P41235 whole entry, looked up): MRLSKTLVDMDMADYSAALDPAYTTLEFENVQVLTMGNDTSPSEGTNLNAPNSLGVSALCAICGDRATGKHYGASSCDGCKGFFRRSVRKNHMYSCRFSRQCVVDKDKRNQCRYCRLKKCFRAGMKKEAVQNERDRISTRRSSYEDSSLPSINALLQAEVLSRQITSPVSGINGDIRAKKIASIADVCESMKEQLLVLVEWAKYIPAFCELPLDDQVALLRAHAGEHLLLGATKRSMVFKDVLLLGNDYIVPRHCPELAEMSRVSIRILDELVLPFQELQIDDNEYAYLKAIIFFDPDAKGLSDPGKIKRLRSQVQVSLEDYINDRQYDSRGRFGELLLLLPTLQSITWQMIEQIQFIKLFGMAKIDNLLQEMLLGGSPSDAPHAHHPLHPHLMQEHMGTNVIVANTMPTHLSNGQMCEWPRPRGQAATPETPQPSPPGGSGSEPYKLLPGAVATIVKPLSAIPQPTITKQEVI

Row | SMILES | outcome | AC50
1 | Nc1ccc(-c2ccc(N)c(N)c2)cc1N | inactive | –
2 | CCOP(O)OCC | inactive | –
3 | CCC(C)c1cc(C(C)(C)C)cc(-n2nc3ccccc3n2)c1O (stereo not drawn) | inactive | –
4 | [CH3][Sn]([Cl])([Cl])[Cl] | inactive | –
5 | Nc1ccccc1C(=O)OCCc1ccccc1 | inactive | –
6 | N#Cc1cccc(C#N)c1 | inactive | –
7 | O=C(O)CCCc1ccc(N(CCCl)CCCl)cc1 | inactive | –
8 | Nc1cc(Cl)cc(Cl)c1 | inactive | –
9 | COc1ncc(F)c2nc(S(=O)(=O)Nc3c(F)cccc3F)nn12 | inactive | –
10 | [CH3][Sn]([CH3])([Cl])[Cl] | inactive | –
11 | BrCBr | inactive | –
12 | O=P1(NCCCl)OCCCN1CCCl (stereo not drawn) | inactive | –
13 | CC(Cc1ccc(C(C)(C)C)cc1)CN1C[C@@H](C)O[C@@H](C)C1 (stereo partly drawn) | inactive | –
14 | O=C(O)c1cc[c]([Hg][Cl])cc1 | inactive | –
15 | C[N+](C)(C)CC(=O)O | inactive | –
16 | O=S(=O)(c1ccccc1)c1ccccc1 | inactive | –
17 | Clc1ccc(-c2ccccc2)cc1 | inactive | –
18 | CN(C)C(=O)C(c1ccccc1)c1ccccc1 | inactive | –
19 | C=CCc1ccc(OC(=O)Cc2ccccc2)c(OC)c1 | inactive | –
20 | O=P(O)(Oc1ccccc1)Oc1ccccc1 | inactive | –
21 | [Cl][Sb]([Cl])[Cl] | inactive | –
22 | CCC(=O)c1ccc(Cl)cc1 | inactive | –
23 | Cc1ccc(N(SC(F)(Cl)Cl)S(=O)(=O)N(C)C)cc1 | inactive | –
24 | CC1(C)CC(=O)CC(C)(C)N1[O] | inactive | –
25 | SCc1ccco1 | inactive | –
26 | O=CNC(N1CCN(C(NC=O)C(Cl)(Cl)Cl)CC1)C(Cl)(Cl)Cl (stereo not drawn) | inactive | –
27 | O=[N+]([O-])c1cc(C(F)(F)F)c(Cl)c([N+](=O)[O-])c1Cl | – | 11.1 µM (active)
28 | O=[N+]([O-])O.O=[N+]([O-])O.[Cd] | inactive | –

System: not listed separately
Test: ATG_M_06_TRANS: Attagene TRANS-FACTORIAL HepG2 Assay for M06 Transcription Factor (Internal Marker) (AID 2282983);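 note: reporter transcript level by RT-PCR then capillary electrophoresis fluorescence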
Conditions: HepG2 Attagene TRANS M06 internal marker reporter
Procedure, shortened: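 Cells: HepG2, transient multi-reporter transfection. Exposure: 24 h. Detection: RT-PCR, 6-FAM labelling, HpaI digestion (2 h, 37 °C), capillary electrophoresis. Baseline: DMSO.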

Row | SMILES | outcome
29 | Nc1ccc(-c2ccc(N)c(N)c2)cc1N | inactive
30 | CCOP(O)OCC | inactive
31 | CCC(C)c1cc(C(C)(C)C)cc(-n2nc3ccccc3n2)c1O (stereo not drawn) | inactive
32 | Nc1c(Cl)c(Cl)c(Cl)c(Cl)c1Cl | inactive
33 | COC(=O)c1ccccc1S(=O)(=O)NC(=O)Nc1nc(C)cc(C)n1 | inactive
34 | Nc1ccccc1C(=O)OCCc1ccccc1 | inactive
35 | N#Cc1cccc(C#N)c1 | inactive
36 | O=C(O)CCCc1ccc(N(CCCl)CCCl)cc1 | inactive
37 | COC(C)(C)CCC[C@H](C)C/C=C/C(C)=C/C(=O)OC(C)C | inactive
38 | CCc1cccc(C)c1N(C(=O)CCl)[C@@H](C)COC | inactive
39 | CC(Cc1ccc(C(C)(C)C)cc1)CN1C[C@@H](C)O[C@@H](C)C1 (stereo partly drawn) | inactive
40 | Clc1ccc(-c2ccccc2)cc1 | inactive
41 | C=CCc1ccc(OC(=O)Cc2ccccc2)c(OC)c1 | inactive
42 | O=C(O)COc1ccccc1 | inactive
43 | CCC(=O)c1ccc(Cl)cc1 | inactive
44 | Cc1ccc(N(SC(F)(Cl)Cl)S(=O)(=O)N(C)C)cc1 | inactive
45 | SCc1ccco1 | inactive
46 | O=CNC(N1CCN(C(NC=O)C(Cl)(Cl)Cl)CC1)C(Cl)(Cl)Cl (stereo not drawn) | inactive
47 | O=[N+]([O-])c1cc(C(F)(F)F)c(Cl)c([N+](=O)[O-])c1Cl | inactive
48 | O=[N+]([O-])O.O=[N+]([O-])O.[Cd] | inactive
